Bioassay records (PubChem)
Shown are actives, neighbours in structure and some others; about 8.7% of the full set was active somewhere.
BAZ2B block: BAZ2B (human) inhibition. 360,000 compounds, 4.4% hits. AlphaScreen BAZ2B-H3K14Ac peptide displacement. AID 504333. Potency, µM (series often up to 114 µM), for the others: at the highest dose activity change, negative = inhibition, hits mostly inhibitors. Q9UIF8; also: % is scaled to controls: 0 for no effect and ±100 for the full control effect; nearly all actives have a fitted effect of over 60% in size
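Multi-concentration screen (max 110 uM) measuring displacement of acetylated histone H3 peptide from BAZ2B by AlphaScreen, using 50 nM protein, 50 nM peptide and 10 ug/mL streptavidin donor plus Ni-chelate acceptor beads.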
ALOX12 inh: inhibitors of human 12S-lipoxygenase ALOX12; P18054; purified 12hLO, xylenol orange hydroperoxide absorbance; Potency, µM (series often up to 108 µM), inactives show at the highest dose activity change, negative = inhibition, most hits filed as inhibitors; 580,000 compounds, 1.1% hits; AID 1671190; also: % is scaled to controls: 0 for no effect and ±100 for the full control effect
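Purified human 12hLO at 150 nM in 25 mM Hepes, 0.01% Triton X-100, pH 7.0, preincubated 15 min at room temperature with compound. Reaction started with 40 uM arachidonic acid, 30 min at room temperature. Hydroperoxide measured by Fe-xylenol orange, 573/405 nm absorbance ratio.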
JMJD2A Tudor: inhibitors of human JMJD2A Tudor domain; AlphaScreen JMJD2A-Tudor / H3K4me3 peptide binding; Potency, µM (highest dose often 114 µM), without a hit: at the highest dose activity change, negative = inhibition, hits mostly inhibitors; 390,000 compounds, 4.4% hits; AID 504339; also: % is scaled to controls: 0 for no effect and ±100 for the full control effect; nearly all actives have a fitted effect of over 50% in size
Sfp PPTase inh: blocks B. subtilis Sfp PPTase activity; Q9F4F7; Biochemical Sfp PPTase activity, qHTS; Potency, µM, without a hit: largest response in the series, negative = inhibition, hits mostly inhibitors; 310,000 compounds, 3.5% hits;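 also: the enzyme is Sfp with the accession as filed and its product quenches rhodamine fluorescence; 0% = enzyme reaction without inhibitor and -100% = no enzyme wells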
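Step 1, compound plus 15 nM Sfp-PPTase, 15 min, room temperature. Step 2, add rhodamine-CoA (5 uM) and BHQ-2-YbbR (12.5 uM). Step 3, read 525/598 nm fluorescence at 0 and 30 min.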
G9a inh-1: G9a (human) methyltransferase inhibition; Q96KQ7; G9a H3K9 monomethylation, AlphaScreen, 2 h; Potency, µM (highest dose often 102 µM), without a hit: at the top dose activity, negative = inhibition, most hits filed as inhibitors; 350,000 compounds, 8.8% hits; AID 504332; also: % is scaled to controls: 0 for no effect and ±100 for the full control effect; nearly all actives have a fitted effect of over 75% in size
Target sequence (Q96KQ7 913-1193 limits assumed): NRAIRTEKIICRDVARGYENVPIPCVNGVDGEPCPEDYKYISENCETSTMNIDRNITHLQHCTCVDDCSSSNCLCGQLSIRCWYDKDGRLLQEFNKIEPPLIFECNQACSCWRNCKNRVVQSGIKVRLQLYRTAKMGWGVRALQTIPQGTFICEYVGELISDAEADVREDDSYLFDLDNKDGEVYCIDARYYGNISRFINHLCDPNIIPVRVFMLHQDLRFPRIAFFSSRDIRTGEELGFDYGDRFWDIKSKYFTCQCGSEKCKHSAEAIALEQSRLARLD
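Compounds were preincubated with 20 nM G9a for 15 min, after which biotinylated H3K9 peptide (500 nM) and SAM (20 uM) started a 2 h room-temperature reaction. Monomethylated product was quantified by antibody-based AlphaScreen chemiluminescence.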
HP1b binding inh: inhibitors of HP1-beta chromodomain binding to methylated histone tails. 390,000 compounds, 0.56% hits. AlphaScreen HP1-beta / biotin-H3K9me3 peptide binding. Potency, µM (series often up to 114 µM), for the others: top-dose activity change, negative = inhibition, hits mostly inhibitors. P83916; also: nearly all actives have a fitted effect of over 70% in size
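Compound inhibition of the preformed complex between 50 nM HP1-beta and 50 nM biotinylated H3K9me3 peptide was read by AlphaScreen. Buffer was PBS pH 7.4 with 0.01% Tween-20. Incubations ran 30 min at room temperature, with 10 ug/mL donor/acceptor beads.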
G9a inh-2: inhibits human G9a histone lysine methyltransferase, hit confirmation | shares compounds with JMJD2A Tudor | G9a H3K9 monomethylation, AlphaScreen, 2 h | Potency, µM, actives largely listed as inhibitors | 370 compounds, 89% hits | AID 588344; also: nearly all actives have a fitted effect of over 65% in size
* = called active by the depositor; [ ] = dose if it differs, or a comment. Calls follow the shape of the dose curve; as a rule, active = well fitted curve in the direction sought with a large enough effect; inconclusive = small, poorly fitted or top-dose-only effect, or another doubt; inactive = no such curve, though single readings can be large; an effect the other way counts as inactive or inconclusive. Potency is read from the fitted curve at half-maximal effect.

Screening Cc1noc2c(NC3CCN(C)CC3)cc(-c3ccc(F)cc3)nc12 returned ALOX12 inh -48.1%[176 µM].
For O=C(NCc1ccccc1CN1CCCCC1)c1ccc(Cl)cc1N1CCCC1=O the results were BAZ2B block 3.2%, ALOX12 inh inconclusive, JMJD2A Tudor inconclusive, G9a inh-1 1µM*, HP1b binding inh 34.1% and G9a inh-2 7.94*.
Screening CCn1c2ccccc2c2nnc(SCc3ccccc3)nc21 returned BAZ2B block 10.0%, ALOX12 inh -16.4%, JMJD2A Tudor 9.0%, Sfp PPTase inh -12.0%, G9a inh-1 22.8% and HP1b binding inh 69.6%.
CCCCS(=O)(=O)N1C[C@@H](COC)[C@H](C(N)=O)C1 was read as ALOX12 inh 49.6%.
`COc1cccc(OC)c1C(=O)N1CCN(Cc2ccccc2C(F)(F)F)CC1` gave BAZ2B block 20µM*, ALOX12 inh inconclusive, JMJD2A Tudor 7.94µM*, Sfp PPTase inh inconclusive, G9a inh-1 inconclusive, HP1b binding inh inconclusive and G9a inh-2 4.48*.
COC(=O)[C@@H](NC(=O)NCc1ccccc1)C(C)C was read as ALOX12 inh 15.7%.
